The nature of assay [1]: resazurin metabolic signal in HepG2 cells – cell-based, resazurin fluorescence, 24 h, PK04 Diversity Set, profiling panel (AID 1172). Also: test concentration not given here. The settings on record: HepG2 viability, higher = more signal. In general terms: Resazurin is reduced to fluorescent resorufin, in cell work by metabolically active cells.
The nature of assay [2]: budding yeast growth changes without added modifier – OD600, strain BY4716, 24 h, basal condition, primary screen (AID 1173). The following applies: S. cerevisiae BY4716 growth, OD600, 24 h; higher = more signal, called active from +8 up or from −8 down.
Assay [3] can be described thus: viability profiling in MM1S myeloma cells – cell-based, resazurin fluorescence, basal, 24 h, PK04 Diversity Set, profiling panel (AID 1174).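 Also: MM1S multiple myeloma cell line; test concentration not given here.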 The settings on record: higher = more signal, called active from +8 up or from −8 down.
Assay [4] has as its target Dihydroorotate dehydrogenase (quinone), mitochondrial (Plasmodium falciparum (isolate 3D7)) (UniProt Q08210). Description: inhibition of P. falciparum DHODH – biochemical, C-terminal His tag, absorbance 600 nm, primary screen (AID 1175).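 Also: recombinant parasite enzyme with a five histidine tag at its C terminus; test concentration not given here.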 The settings on record: PfDHODH enzyme, DCIP absorbance 600 nm; higher = more signal, called active from +8 up or from −8 down.
Assay [5] is described as follows: inhibition of PAO1 biofilm formation – strain PAO1, LB-PBS medium, absorbance 600 nm, primary screen (AID 1176). Also: test concentration not given here. The following applies: P. aeruginosa PAO1 growth/biofilm, A600, 12 h; higher = more signal.
Assay [6] is described as follows: growth modulation of vineyard yeast isolate – strain RM11-1a, OD600, basal, 24 h, primary screen (AID 1177).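 Also: cultures grown under basal conditions with no added stressor; test concentration not given here.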 The following applies: S. cerevisiae RM11-1a growth, OD600, 24 h; higher = more signal, called active from +8 up or from −8 down.
Assay [7] is described as follows: growth of efflux-deficient E. coli DRC39 – strain DRC39, OD650, 24 h, E. coli filamentation inducers, primary screen (AID 1178).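 Also: growth measured as culture turbidity by optical density at 650 nm; test concentration not given here.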 The settings on record: E. coli DRC39 acrAB, higher = more signal, called active from +8 up or from −8 down.
The nature of assay [8]: growth of efflux-deficient E. coli DRC39 – strain DRC39, OD650, 48 h, E. coli filamentation inducers, primary screen (AID 1179).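 Also: screen aims at cell division blockers that make cells filament.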 The settings on record: E. coli DRC39 delta-acrAB growth, higher = more signal, called active from +8 up or from −8 down.
A short description of assay [9]: viability profiling in RPMI8226 myeloma cells – cell-based, resazurin fluorescence, basal, 24 h, PK04 Diversity Set, profiling panel (AID 1180).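 Also: RPMI8826 multiple myeloma cell line at 5000 cells per well; test concentration not given here.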 The settings on record: higher = more signal.
Assay [10] deals with E3 ubiquitin-protein ligase XIAP (Homo sapiens) (UniProt P98170). Description: small molecules binding XIAP protein – biophysical, small-molecule microarray, fluorescence 635 nm, primary screen (AID 1181).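 Also: score merges 667 nm emission and signal to noise over triplicate slides.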 The following applies: higher = more signal.

Activity calls are given as the source filed them. Unless noted, no rule for the calls is given here.

Sequence of E3 ubiquitin-protein ligase XIAP (Homo sapiens) (P98170 whole entry, looked up): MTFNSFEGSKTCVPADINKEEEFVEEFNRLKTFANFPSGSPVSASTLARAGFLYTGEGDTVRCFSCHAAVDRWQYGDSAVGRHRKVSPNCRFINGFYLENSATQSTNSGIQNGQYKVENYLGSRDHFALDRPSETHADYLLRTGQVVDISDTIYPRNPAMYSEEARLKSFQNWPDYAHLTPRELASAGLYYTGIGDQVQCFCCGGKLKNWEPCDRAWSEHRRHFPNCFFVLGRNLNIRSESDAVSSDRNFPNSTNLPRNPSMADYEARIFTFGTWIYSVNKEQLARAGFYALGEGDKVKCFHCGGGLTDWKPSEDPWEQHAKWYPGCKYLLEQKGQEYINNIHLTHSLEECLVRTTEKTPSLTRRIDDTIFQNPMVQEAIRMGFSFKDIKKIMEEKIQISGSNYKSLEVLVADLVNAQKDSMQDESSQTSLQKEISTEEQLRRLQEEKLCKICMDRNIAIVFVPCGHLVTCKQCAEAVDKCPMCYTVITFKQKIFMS
Sequence of Dihydroorotate dehydrogenase (quinone), mitochondrial (Plasmodium falciparum (isolate 3D7)) (Q08210 whole entry, looked up): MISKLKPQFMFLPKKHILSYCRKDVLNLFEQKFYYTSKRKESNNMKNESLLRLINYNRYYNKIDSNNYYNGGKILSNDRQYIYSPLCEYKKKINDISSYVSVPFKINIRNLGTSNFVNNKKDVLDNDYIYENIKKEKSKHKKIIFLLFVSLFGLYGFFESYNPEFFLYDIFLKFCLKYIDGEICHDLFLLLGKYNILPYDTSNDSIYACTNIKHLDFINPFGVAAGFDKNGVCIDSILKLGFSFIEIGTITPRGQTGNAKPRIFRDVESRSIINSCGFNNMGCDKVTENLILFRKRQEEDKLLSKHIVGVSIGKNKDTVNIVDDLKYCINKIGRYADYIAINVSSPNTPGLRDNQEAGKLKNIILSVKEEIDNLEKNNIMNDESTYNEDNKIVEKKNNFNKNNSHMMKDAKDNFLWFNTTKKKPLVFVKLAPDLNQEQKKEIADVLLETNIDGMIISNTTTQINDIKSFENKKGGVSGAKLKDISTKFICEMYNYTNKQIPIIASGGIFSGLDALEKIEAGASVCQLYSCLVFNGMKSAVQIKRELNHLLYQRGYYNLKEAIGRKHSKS

As to `COCCCNC(=O)[C@@]1(Cc2ccccc2CN=[N+]=[N-])N=C(c2ccc(OCCCO)cc2)O[C@H]1c1ccccc1`, the z-score in assay [1] was 0.636; in assay [2], 0.41 (inactive); in assay [3] it was -0.88 (inactive); in assay [5] it was -0.317 (inactive); in assay [6], 1.92 (inactive); in assay [7], 1.28 (inactive). In addition, the results for the z-score in [8] and in assay [9] were 0.242 (inactive) and -1.75, respectively. For the same compound, the composite z-score in assay [4] was 1.22 (inactive); in [10], -0.052.
As to `O=C1C[C@@](C(=O)NCCN2CCOCC2)(c2ccc([N+](=O)[O-])cc2)[C@@H](c2ccc(CO)cc2I)N1C1CCCCC1`, the z-score is 0.95 in assay [1]; -2.72 (inactive) in [2]; 1.11 (inactive) in assay [3]; -0.261 (inactive) in assay [5]; -1.19 (inactive) in assay [6]; 0.497 (inactive) in [7]. For the same compound, the z-score was 0.356 (inactive) in assay [8] and 0.891 in assay [9]. The composite z-score in assay [4] is 0.362 (inactive); in [10], 0.0223.
As to `CN1C(=O)C2C=CC(C(O)c3cccc4ccccc34)N(N3CCCCC3)C2C1=O` (stereo not given), the z-score was -0.908 in [1]; 1.51 (inactive) in assay [2]; -1.41 (inactive) in assay [3]; -0.0625 (inactive) in [5]; -0.334 (inactive) in [6]; -0.619 (inactive) in assay [7]. The z-score in assay [8] was -0.456 (inactive); in assay [9], -1.74. In addition, the composite z-score in assay [4] is -0.0243 (inactive); in assay [10], 0.0077.
In the case of `CCOC(=O)C1=CC[C@@H](c2ccccc2C(F)(F)F)N(S(=O)(=O)c2ccc(C)cc2)[C@H]1c1ccc(C#N)cc1`, the z-score in assay [1] was -0.0666; in assay [2] it was 1.02 (inactive); in assay [3] it was -1.39 (inactive); in assay [5] it was 1.01 (inactive); in assay [6], -0.171 (inactive); in assay [7], -0.534 (inactive). Further, the z-score is 0.312 (inactive) in [8] and -0.823 in [9]. The composite z-score in assay [4] is -0.0408 (inactive); in [10], -0.0172.
`CN1C(=O)C2C=CC(C(O)COCc3ccccc3)N(N(c3ccccc3)c3ccccc3)C2C1=O` (stereo not given): the z-score in [1] was 0.669; in [2], -2.9 (inactive); in assay [3] it was -0.902 (inactive); in assay [5], 1.04 (inactive); in assay [6], 0.591 (inactive); in assay [7], 0.202 (inactive). The z-score is 0.0087 (inactive) in assay [8] and -0.861 in assay [9]. For the same compound, the composite z-score in assay [4] is -0.0748 (inactive); in [10] it was 0.0537.
On to `CN(C)C(=O)[C@]1(CCS(=O)(=O)c2ccccc2)N=C(c2ccc(OCCCO)cc2)O[C@@H]1c1ccccc1N=[N+]=[N-]`, for which the z-score was -0.622 in assay [1]; -0.0799 (inactive) in assay [2]; -0.99 (inactive) in [3]; 0.218 (inactive) in assay [5]; 0.386 (inactive) in assay [6]; 0.292 (inactive) in assay [7]. Moreover, the figures for the z-score in [8] and in assay [9] were 0.393 (inactive) and -1.01, respectively. The composite z-score in assay [4] is 1.05 (inactive); in assay [10], 0.273.
Regarding `COCCOC(=O)N1C(=O)[C@@]2(c3cc(C#Cc4ccc(OC)cc4)ccc31)[C@H](C(=O)Nc1nc3ccccc3s1)[C@H]1C(=O)O[C@H](c3ccccc3)[C@H](c3ccccc3)N1[C@@H]2c1ccc(OCCO)cc1`, the z-score in assay [1] was -0.635; in [2] it was 3.03 (inactive); in [3], -0.63 (inactive); in assay [5], 2.32 (inactive); in [6] it was 3.64 (inactive); in assay [7] it was -0.358 (inactive). Also, the figures for the z-score in [8] and in assay [9] were -0.486 (inactive) and -0.56, respectively. Moreover, the composite z-score was -0.27 (inactive) in assay [4] and -0.075 in [10].
Turning to `COc1ccccc1CN1C(=O)c2ccccc2[C@](Cc2ccccc2I)(C(=O)NCC(F)(F)F)[C@@H]1c1ccc(CO)cc1`, the z-score in assay [1] is -0.569; in [2], -1.28 (inactive); in [3], -0.142 (inactive); in assay [5], 0.457 (inactive); in assay [6] it was 0.648 (inactive); in assay [7], -0.496 (inactive). Besides, the z-score was -0.613 (inactive) in assay [8] and 0.17 in assay [9]. The figures for the composite z-score in assay [4] and in assay [10] were -0.673 (inactive) and 0.0264, respectively.
For the compound `CCCCCCc1nc(C2CC2)cc2c1[Si](C(C)C)(C(C)C)O[C@H]2c1ccccc1`, the z-score is -0.868 in assay [1]; 0.391 (inactive) in [2]; -0.749 (inactive) in [3]; 0.0672 (inactive) in [5]; -0.553 (inactive) in [6]; -0.476 (inactive) in assay [7]. Besides, the figures for the z-score in assay [8] and in [9] were -0.594 (inactive) and -0.249, respectively. Moreover, the composite z-score is 0.423 (inactive) in [4] and -0.0872 in assay [10].
Take `O=C(NCC(F)(F)F)[C@@H]1c2ccccc2C(=O)N(Cc2ccccc2C(F)(F)F)[C@H]1c1ccc(CO)cc1`: the z-score is -0.0877 in assay [1]; 0.0223 (inactive) in assay [2]; -0.474 (inactive) in assay [3]; 0.292 (inactive) in assay [5]; -0.246 (inactive) in assay [6]; -0.308 (inactive) in [7]. The z-score is 0.263 (inactive) in assay [8] and -0.853 in assay [9]. The composite z-score in assay [4] was -0.184 (inactive); in assay [10], -0.184.
With `Cc1ccc(S[C@]2(C(=O)NCC(F)(F)F)CC(=O)N(Cc3ccccc3C(F)(F)F)[C@@H]2c2ccc(CO)cc2I)cc1`, the z-score was 0.719 in [1]; -3.66 (inactive) in assay [2]; -2.62 (inactive) in [3]; -0.0623 (inactive) in assay [5]; -1.21 (inactive) in assay [6]; 0.506 (inactive) in assay [7]. Further, the z-score was 1.21 (inactive) in assay [8] and -1.15 in assay [9]. Besides, the values for the composite z-score in assay [4] and in assay [10] were 0.196 (inactive) and 0.531, respectively.
For `CC(C)C[C@@H]1NC(=O)[C@@H]2C[C@H](C(=O)NCCCCN(C)C)[C@H](c3cccc(OCCO)c3)N2C1=O`, the z-score in assay [1] was 0.0064; in assay [2] it was -0.453 (inactive); in assay [3] it was 0.303 (inactive); in assay [5], 0.655 (inactive); in assay [6] it was -0.121 (inactive); in assay [7], 0.0825 (inactive). The z-score in assay [8] is -0.653 (inactive); in assay [9], -0.127. The figures for the composite z-score in assay [4] and in assay [10] were -1.21 (inactive) and -0.0749, respectively.
In the case of `CN(C)C(=O)[C@@]1(CCS(=O)(=O)c2ccccc2)N=C(c2ccc(OCCCO)cc2)O[C@H]1c1ccccc1`, the z-score in assay [1] is 0.29; in [2], 0.26 (inactive); in assay [3], -0.236 (inactive); in assay [5], -0.372 (inactive); in assay [6], -0.0905 (inactive); in assay [7] it was -1.47 (inactive). Also, the z-score in assay [8] is -0.732 (inactive); in assay [9] it was -0.22. Further, the composite z-score in [4] was -0.431 (inactive); in assay [10], -0.0866.

The values are drawn from PubChem BioAssay.
